Source: PubChem BioAssay (National Center for Advancing Translational Sciences (NCATS))
Compounds with a hit are over-represented: about 2.7% of the library has one in this group of screens.
Nrf2 inh: Nrf2 qHTS screen for inhibitors | 360,000 tested, 2.1% active | A549 ARE-Fluc reporter, luciferase luminescence, 18-24 h | Potency, µM (titrated, usually from 46 µM), without a hit: top-dose activity change, negative = inhibition, actives largely listed as inhibitors; also: potency is read from the fitted curve at half-maximal effect; % is scaled to controls: 0 for no effect and ±100 for the full control effect; nearly all actives have a fitted effect of over 60% in size
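In this cell-based qHTS, ARE-driven firefly luciferase in A549 cells reports Nrf2 activity; the luminescent signal after BugLite lysis is the measured value, with a prior CellTiter-Fluor read for cell health.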
A549 tox: Nrf2 qHTS screen for inhibitors: counterscreen for cytotoxicity | A549 ARE-Fluc cells, CellTiter-Fluor viability, 18-24 h | Potency, µM (titrated, usually from 46 µM), without a hit: top-dose activity change, negative = cytotoxicity, most hits filed as inhibitors | 390,000 tested, 0.16% active; also: potency is read from the fitted curve at half-maximal effect; % is scaled to controls: 0 for no effect and ±100 for the full control effect
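A549 ARE-Fluc cells in 5% FBS OPTI-MEM, 5000 cells/well, rested 2 h then exposed to compounds in concentration-response for 18-24 h at 37 °C. Viability by CellTiter-Fluor fluorescence (Ex 405/Em 525) after 30 min; luciferase luminescence (BugLite, 15 min, RT) read afterwards.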
ALOX12 inh: Primary qHTS assay for inhibitors of human arachidonate 12S-lipoxygenase (ALOX12): Round 2 | Polyunsaturated fatty acid lipoxygenase ALOX12 (Homo sapiens), P18054 | purified 12hLO, xylenol orange hydroperoxide absorbance | Potency, µM (doses to about 108 µM), without a hit: at the top dose activity change, negative = inhibition, usual class: inhibitors | 580,000 tested, 1.1% active | AID 1671190, 2021; also: potency is read from the fitted curve at half-maximal effect; % is scaled to controls: 0 for no effect and ±100 for the full control effect
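Hydroperoxide product was detected by ferrous iron/xylenol orange as the 573 to 405 nm absorbance ratio. Arachidonic acid at 40 uM (final) was turned over for 30 min at room temperature by 150 nM human 12hLO, pH 7.0 Hepes buffer, after 15 min compound preincubation.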
LDHA inh: qHTS assay for inhibitors of human lactate dehydrogenase; activity change, % (values are at about 110 or 230 µM); 480,000 tested, 0.15% active; purified LDHA, NADH/diaphorase-resazurin fluorescence; hits give low values; in the data active = activity change below about -30%; inconclusive = mostly about -25% to -30%;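 also: plate controls were DMSO wells for no effect and wells without enzyme for full effect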
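Human LDH5 (2 nM) was incubated with 0.06 mM NADH and 0.2 mM pyruvate for 5 min at room temperature in Tris pH 7.4. Remaining NADH was coupled through diaphorase/resazurin, and resorufin fluorescence was read at 0 and 20 min.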
Nrf2 activator: qHTS of Nrf2 Activators. 410,000 tested, 0.31% active. Potency, µM (highest dose often 46.1 µM), inactives show top-dose activation, usual class: activators. AREc32 ARE-luciferase reporter (MCF7-derived line), luminescence, 24 h. AID 624171, 2012; also: potency is read from the fitted curve at half-maximal effect; % of control where 0% means no effect; nearly all actives have a fitted effect of over 65% in size
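ARE-driven firefly luciferase activity in AREc32 cells measured after a 24 hr compound exposure at 37 deg C, using Steady-Glo reagent and a 30 min room-temperature hold.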
IDH1 R132H inh: qHTS for Inhibitors of mutant isocitrate dehydrogenase 1 (IDH1): qHTS. AID 602179, 2012. 390,000 tested, 0.093% active. Isocitrate dehydrogenase [NADP] cytoplasmic (Homo sapiens), O75874. IDH1-R132H enzyme, NADPH consumption, diaphorase/resazurin fluorescence. Potency, µM (titrated, usually from 76.6 µM), without a hit: at the top dose activity change, negative = inhibition, actives largely listed as inhibitors; also: potency is read from the fitted curve at half-maximal effect; % is scaled to controls: 0 for no effect and ±100 for the full control effect; nearly all actives have a fitted effect of over 65% in size
Target sequence (O75874 whole entry R132H, stated change not applied): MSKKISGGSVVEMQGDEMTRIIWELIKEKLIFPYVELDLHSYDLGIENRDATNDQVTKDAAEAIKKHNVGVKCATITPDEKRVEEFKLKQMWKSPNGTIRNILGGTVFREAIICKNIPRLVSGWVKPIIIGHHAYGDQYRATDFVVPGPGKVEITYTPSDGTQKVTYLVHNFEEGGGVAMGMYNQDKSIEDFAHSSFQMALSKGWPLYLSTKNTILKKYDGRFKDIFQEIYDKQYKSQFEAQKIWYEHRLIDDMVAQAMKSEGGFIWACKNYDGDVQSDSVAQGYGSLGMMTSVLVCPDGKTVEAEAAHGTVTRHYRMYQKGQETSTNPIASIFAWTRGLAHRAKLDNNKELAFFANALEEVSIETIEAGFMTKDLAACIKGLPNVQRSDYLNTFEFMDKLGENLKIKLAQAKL
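IDH1-R132H (0.5 ug/mL) preincubated 30 min with compound, then NADPH (0.016 mM) and alpha-KG (2 mM) added; 80 min at RT, pH 7.5. Remaining NADPH coupled via diaphorase/resazurin to fluorescence (540/590 nm); concentration-response curves normalized to no-enzyme control.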
Starred values were filed as active, the others as inactive; ? = inconclusive; . = not tested or not shown; ! = a repeat was not active; [ ] = dose if it differs, or a comment. Unless noted, calls follow the shape of the dose curve; as a rule, active = well fitted curve in the direction sought with a large enough effect; inconclusive = small, poorly fitted or top-dose-only effect, or another doubt; inactive = no such curve, though single readings can be large; an effect the other way counts as inactive or inconclusive.

SMILES	Nrf2 inh	A549 tox	ALOX12 inh	LDHA inh	Nrf2 activator	IDH1 R132H inh
Cc1cccc(NC(=O)CSc2nc3cc([N+](=O)[O-])ccc3o2)c1	.	.	32µM*	-2	.	.
O=C1CNC(=S)N1Cc1ccc(F)cc1	8%	1%	.	-6	1%	-7%
Cc1cccc(Oc2c(C(F)(F)F)oc3cc(OCC(=O)OCc4ccccc4)ccc3c2=O)c1	.	.	-45%	-18	.	.
C=CCNCc1ccc(-c2cccc(Cl)c2C)o1	.	.	-38%	5	.	.
CC(C)=CCC/C(C)=C/CNC(=O)C[C@H]1C[C@H](C(=O)N2CCOCC2)[C@@]2(C)c3[nH]c4cc(CCC(=O)N(C)C)ccc4c3CCN2C1=O	15µM*	-16%	-9%	0	7%	-1%[38.3 µM]
COc1ccc(-c2noc(-c3ncn4c3COC(c3ccc(F)cc3)C4)n2)c(OC)c1 (stereo not drawn)	.	.	16%	.	.	.
Clc1cccc(Cc2c(-c3ccco3)nc3c4ccccc4ccn23)c1	.	.	10µM*	-4	?	.
Cc1ccc(C2=CC(c3ccccc3)n3ncnc3N2)cc1 (stereo not drawn)	20%	-2%	3%	-2	1%	-3%
CCOc1cc(-c2noc(-c3ccccc3)n2)ccc1OCC(=O)NC(C)C	.	.	-2%	6	.	.
Cc1ccc([N+](=O)[O-])cc1NC(=O)CN(C)CCOc1ccccc1	?	-4%	?	-10	-1%	1%
CC(=O)c1sc2nc(-c3cccs3)ccc2c1N	?	-4%	?	-11	13µM*	2%
NS(=O)(=O)c1ccc(N/N=C/c2ccc[nH]2)c([N+](=O)[O-])c1	8.2µM*	-6%	1%	7	7%	-3%
Cn1c(NCc2ccccc2Cl)nc2c1c(=O)n(Cc1ccc(Cl)cc1)c(=O)n2C	.	.	?	-10	.	.
Cc1ccc(NS(=O)(=O)c2cccc(C(=O)Nc3cccnc3)c2)c(C)c1	8.2µM*	-9%	?	-6	3%	-3%
Cc1cc(C)cc(NC(=O)C2=Cc3sc4c(c3CS2)CCCC4)c1	.	.	?	10	.	.
Cc1ccccc1OCCOC(=O)c1cc(S(=O)(=O)N2CCCCC2)ccc1N1CCOCC1	16µM*	-6%	172%	2	0%	8%
CC(=O)c1ccc(-c2ccc([C@H]3[C@@H]4C=CCC[C@@]4(C)C(=O)N3Cc3ccccc3)c(F)c2)cc1	23µM*	-28%	-22%	-3	-1%	3%
CN(Cc1ccccc1)S(=O)(=O)c1ccc2[nH]c3c(c2c1)CCCCC3	16µM*	2%	?	-2	3%	10%
CCCCn1c(=NC(=O)c2c(-c3c(F)cccc3Cl)noc2C)c(C(=O)OCC)cc2c(=O)n3ccccc3nc21	-4%[9.27 µM]	1%	-26%	-1	0%	-8%
CCCn1nc([N+](=O)[O-])c(C(C#N)c2nc3ccccc3s2)c(Cl)c1=O (stereo not drawn)	?	13µM*	?	6	?	1%
Cc1cccc2sc(NNC(=O)c3cc(-c4cccs4)nc4ccccc34)nc12	23µM*	?	?	0	-1%	-4%
Cc1cc(C)cc(N(CC(=O)NC2CCCCC2)C(=O)CCCC(=O)Nc2ccccn2)c1	21µM*	?	3%	-3	0%	-2%
COC(=O)CC(NC(=O)Cc1c(F)cccc1Cl)c1cccs1 (stereo not drawn)	.	.	-3%	0	.	.
Cc1ccc(NC(=O)CC(O)(c2nccn2C)C(F)(F)F)cc1 (stereo not drawn)	.	.	30%	-14	.	.
CCNC(=O)C1CCCN(C(=O)Cc2cccs2)CC1 (stereo not drawn)	.	.	50µM*	-1	0%	.
SMILES	Nrf2 inh	A549 tox	ALOX12 inh	LDHA inh	Nrf2 activator	IDH1 R132H inh
CC(Sc1ccc2c(c1)OCCCO2)C(=O)Nc1ccccc1-c1ccccc1 (stereo not drawn)	.	.	12%	5	.	.
Cc1ccc(NC(=O)C2CSC3(C)CCC(=O)N23)cc1S(=O)(=O)N1CCCCCC1 (stereo not drawn)	16µM*	2%	?	4	3%	14%
O=C1CC(c2ccc(F)c(F)c2)c2cc(Br)c3ccccc3c2N1 (stereo not drawn)	.	.	?	0	.	.
CCC(c1nnnn1Cc1ccco1)N(CCc1ccccc1)Cc1cc2cc(C)ccc2[nH]c1=O (stereo not drawn)	.	?	-15%	0	5%	2%
Cc1ccc(C(=O)N(C)CCOc2ccccc2)cc1S(=O)(=O)N1CCCCC1	21µM*	-17%	2%	1	-1%	-3%
COc1ccc(S(=O)(=O)Nc2cccc3c2O[C@H](CN(C)Cc2ccc(-c4ccccc4)cc2)[C@@H](C)CN([C@H](C)CO)C3=O)cc1	1%	-4%	-8%	1	3%	-1%
O=C(NCCc1c[nH]c2ccc(Cl)cc12)c1ccncc1	.	.	16%	-11	.	.
CN1CCN(NC(=O)Nc2cccc(Cl)c2Cl)CC1	7%	2%	-3%	-17	0%	-13%
CCOc1ccc(S(=O)(=O)N2CCC(C(=O)N3CCCCCC3)CC2)cc1C	18µM*	0%	?	-1	0%	-3%
C(=C\c1ccco1)/c1ccc2ccccc2n1	?	2%	40µM*	2	?	18%
Cc1ccc(NC(=O)c2ccncc2)cc1S(=O)(=O)N(C)C	3%	-3%	-20%	4	1%	2%
CCOC(=O)Cc1ccc(NC(=O)c2ccc(C(C)(C)C)cc2)cc1	2.6µM*	?	0%	1	-1%	8%
CCOc1ccc(C(=O)OCc2ccccc2C#N)cc1OC	.	.	?	1	.	.
COc1cccc(C(=O)N2CCC3(C2)C(=O)N(CCc2ccccc2)c2ccccc23)c1 (stereo not drawn)	.	.	18%	.	.	.
Cn1c(=O)c2[nH]c(Cc3cccc4ccccc34)nc2n(C)c1=O	21µM*	-8%	-10%	-1	3%	1%
COc1ccc(C(=O)NC(=S)Nc2ccc(CN3CCOCC3)cc2)cc1OC	-17%	0%	0%	-7	0%	8%
O=C(NCc1ccccc1)c1ccccc1OC1CN(Cc2cccc(F)c2)C1	.	.	5%	.	.	.
CCOC(=O)c1sc(Nc2cccc(C)c2)nc1C	.	.	?	3	.	.
C[C@@H]1CN([C@H](C)CO)C(=O)c2cc(NS(=O)(=O)c3ccc(F)cc3)ccc2O[C@@H]1CN(C)Cc1ccc(Cl)c(Cl)c1	18µM*	15µM*	?	2	-3%	4%
CC(=O)c1ccc(NC(=O)CSc2nnc(-c3ccco3)c(-c3ccco3)n2)cc1	5%	-11%	?	31	?	4%
Cc1c(Cl)cccc1Nc1n[nH]c(=S)s1	7%	0%	22µM*	-2	0%	4%
COc1ccc(CC(=O)NC2CCCN(c3cc(-c4ccc(Cl)cc4)[nH]n3)C2)cc1OC (stereo not drawn)	.	.	5%	.	.	.
